Screens from PubChem.
HSF-1 act: HSF-1 activators, primary screen, NIH3T3-HGL cells, MG132 stress, luminescence, single point; NIH3T3-HGL HSF-1 luciferase reporter, 8 h; 100% = twice DMSO control signal; activation, % at 9 µM; 1.7% of 300,000 active;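 active = mean replicate activation of at least 50% with a set share of replicates each reaching 50%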;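 also: 0% = median of the neutral control wells and 100% = twice that signal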
DAX1 inh: DAX1 (NR0B1) inhibitors, primary screen, cell-based, HEK293, Gal4-DAX1, luciferase luminescence. Nuclear receptor subfamily 0 group B member 1 (Homo sapiens), P51843. HEK293 Gal4-DAX1 luciferase reporter. inhibition, % at 6.75 µM. 0.99% of 340,000 active;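 active = inhibition above the mean over all tested compounds plus 3 SD, cut at about 4.2% in these data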;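 also: 0% = DAX1-transfected cells with DMSO and 100% = empty-vector control cells with DMSO; inhibition shows as a rise in luminescence from relieved DAX1 repression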
AHR act: AHR activators, primary screen, cell-based, luminescence, luciferase reporter, human; AHR-responsive luciferase reporter cells; activation, % at 5 µM; 2.5% of 320,000 active; AID 2796, 2010; in the data active = activation above about 47%;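 also: 0% = vehicle wells and 100% = reference agonist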
Target sequence (P35869 whole entry, looked up): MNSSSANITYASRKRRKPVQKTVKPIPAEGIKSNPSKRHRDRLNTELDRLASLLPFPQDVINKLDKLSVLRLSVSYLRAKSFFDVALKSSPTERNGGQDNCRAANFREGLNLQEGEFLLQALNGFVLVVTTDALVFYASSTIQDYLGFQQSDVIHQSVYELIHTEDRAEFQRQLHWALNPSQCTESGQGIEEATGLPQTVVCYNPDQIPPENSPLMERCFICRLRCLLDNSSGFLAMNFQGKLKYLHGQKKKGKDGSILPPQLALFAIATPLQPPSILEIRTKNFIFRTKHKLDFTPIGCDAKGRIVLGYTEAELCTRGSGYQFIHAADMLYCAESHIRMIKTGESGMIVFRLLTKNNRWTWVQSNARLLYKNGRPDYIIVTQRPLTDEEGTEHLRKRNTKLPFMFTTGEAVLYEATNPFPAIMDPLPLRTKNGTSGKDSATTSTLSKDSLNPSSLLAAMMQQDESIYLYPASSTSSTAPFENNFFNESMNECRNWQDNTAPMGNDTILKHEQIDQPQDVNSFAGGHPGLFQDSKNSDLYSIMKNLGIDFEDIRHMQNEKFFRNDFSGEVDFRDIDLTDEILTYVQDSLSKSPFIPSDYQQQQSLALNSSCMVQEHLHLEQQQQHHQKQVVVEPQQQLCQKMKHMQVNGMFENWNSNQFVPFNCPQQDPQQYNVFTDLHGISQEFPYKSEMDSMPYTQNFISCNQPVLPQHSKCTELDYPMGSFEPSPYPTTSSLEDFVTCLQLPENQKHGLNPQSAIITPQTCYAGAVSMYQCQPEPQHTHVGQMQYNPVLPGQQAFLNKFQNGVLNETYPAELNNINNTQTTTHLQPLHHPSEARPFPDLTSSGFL
HSF1 inhib: HSF1 inhibitors in luciferase reporter cells, primary screen, cell-based, NIH3T3, luminescence; NIH3T3-HGL HSE-luciferase, MG132-induced, luminescence 8 h; active compounds read low; activity change, negative = inhibition, % at 7.5 µM (by protocol); 0.77% of 300,000 active;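 active = more than half of replicate wells show activity change below -50%, luminescence cut by over half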;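 also: luciferase reports HSF-1 transcriptional activity via heat shock element; 0% = median of DMSO wells and -100% = zero luminescence signal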
FXN GAA850 act: FXN promoter activators, primary screen, cell-based, luciferase luminescence, HEK293 lucGAA850; HEK293 lucGAA850 FXN promoter luciferase reporter, 24 h; percent of 10 µM SAHA response; activation, % at 6 µM; 0.56% of 360,000 active; AID 540364, 2011;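 active = activation above the average of all compounds screened plus 3 SD, cutoff fixed separately per campaign, cut at about 7.5% in these data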;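 also: 0% = DMSO wells and 100% = 10 µM SAHA wells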
HSP90 refold inh: HSP90 inhibitors, primary screen, cell lysate, luminescence | Rabbit reticulocyte lysate, luciferase refolding luminescence, 3 h | 0.91% of 290,000 active | inhibition, % at 5.6 µM | Heat shock protein HSP 90 (rabbit reticulocyte lysate; luciferase refolding);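 active = inhibition above the screen-wide mean plus 3 SD, computed separately per campaign, cut at about 16% in these data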;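 also: 0% = DMSO wells and 100% = 60 µM geldanamycin wells; inhibitors lower the luminescence because luciferase stays unfolded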
* marks the source's active call; other numbers are inactive results. Shown are actives, neighbours in structure and some others; about 5.9% of the full set was active somewhere.

Results for COc1ccc(CNC(=O)C2Cc3c(-c4cccc(F)c4)ccnc3O2)cc1OC (stereo not given) ?
FXN GAA850 act: 0

Results for O=C(NCCc1ccccc1)c1nc2nc(-c3cccs3)cc(C(F)(F)F)n2n1 ?
HSF-1 act: 6; DAX1 inh: 2; AHR act: 77*; HSF1 inhib: 7; FXN GAA850 act: 4; HSP90 refold inh: -1

What do the screens show for `N#CCc1ccc(NC(=O)Nc2cccc3ccccc23)cc1`?
HSF-1 act: -82; DAX1 inh: 0; AHR act: 16; HSF1 inhib: -78*; FXN GAA850 act: 2; HSP90 refold inh: 2

What do the screens show for `O=C(CSc1nnc(-c2ccco2)n1Cc1ccccc1)OC1CCCCC1`?
HSF-1 act: 79*; DAX1 inh: 2; AHR act: 1; HSF1 inhib: 47; FXN GAA850 act: 1; HSP90 refold inh: 2

Results for Cc1cc(OCC(=O)N(Cc2ccco2)c2c(N)n(Cc3ccccc3)c(=O)[nH]c2=O)ccc1Cl ?
DAX1 inh: 1; AHR act: -1; FXN GAA850 act: -2

Results for CCOC(=O)C1CCCN(C(=O)c2ccc(C(F)(F)F)nc2C)CC1 (stereo not given) ?
FXN GAA850 act: -2

Results for Cc1nc(-c2ccccc2)nc2[nH]c(-c3ccccc3)cc(=O)c12 ?
HSF-1 act: 10; DAX1 inh: -1; AHR act: 69*; HSF1 inhib: -3; FXN GAA850 act: 2; HSP90 refold inh: 4

What do the screens show for `N#C/C(=C/c1ccc(N2CCCCC2)o1)C(=O)Nc1ccc(Cl)cc1`?
HSF-1 act: 28; DAX1 inh: 0; AHR act: 8; HSF1 inhib: 21; FXN GAA850 act: 5; HSP90 refold inh: -1

How did CC1(C(=O)NS(=O)(=O)C2CC2)CCN(C(=O)c2cccc(OC(F)(F)F)c2)C1 (stereo not given) do in these assays?
FXN GAA850 act: 2

Results for CCN1C(=O)c2cccc3c(S(=O)(=O)Nc4ccncc4)ccc1c23 ?
HSF-1 act: -8; DAX1 inh: 1; AHR act: 2; HSF1 inhib: 2; FXN GAA850 act: 3; HSP90 refold inh: 2

What do the screens show for `Cc1nc2nc(SCc3nc4ccccc4[nH]3)[nH]c2cc1Br`?
HSF-1 act: -38; AHR act: 26; HSF1 inhib: -21; FXN GAA850 act: 1; HSP90 refold inh: 4

How did O=C(C1CCCCC1)N1C[C@@H](O)[C@H](n2cc(-c3ccc(F)cc3)nn2)C[C@@H]1c1ccccc1 do in these assays?
DAX1 inh: 1; FXN GAA850 act: -2

How did COc1cc(NC(=O)c2cc(C(C)C)on2)c(OC)cc1Cl do in these assays?
HSF-1 act: 15; DAX1 inh: 0; AHR act: 74*; HSF1 inhib: -1; FXN GAA850 act: 0; HSP90 refold inh: -1

Results for O=C(OCc1cn([C@@H]2CN(C(=O)c3cccs3)[C@@H](c3ccc(Cl)cc3)C[C@H]2O)nn1)c1ccccc1 ?
DAX1 inh: 1; FXN GAA850 act: -3

Results for Cc1cc(C)c(S(=O)(=O)Nc2cc(SCC(=O)O)c(O)c3ccccc23)cc1C ?
HSF-1 act: 21; AHR act: 61*; HSF1 inhib: 8; HSP90 refold inh: -3

How did Cc1ccc2nc(-c3ccc(NC(=O)CSc4nc(N)cc(=O)[nH]4)cc3)sc2c1 do in these assays?
HSF-1 act: -4; DAX1 inh: 4.5*; AHR act: 7; HSF1 inhib: 12; FXN GAA850 act: 4; HSP90 refold inh: -2

Results for Cc1cc(C)c(NC(=O)C2CCCN2CCC(C)C)c(C)c1 (stereo not given) ?
HSF-1 act: 2; DAX1 inh: 4.8*; AHR act: 1; HSF1 inhib: 7; FXN GAA850 act: 0; HSP90 refold inh: 2

Results for COc1ccc(N(C(=O)CNC(=O)c2ccco2)C(C(=O)NC2CCCCC2)c2cccnc2)cc1 (stereo not given) ?
HSF-1 act: 8; DAX1 inh: 0; AHR act: 1; HSF1 inhib: 2; FXN GAA850 act: -1; HSP90 refold inh: 3

What do the screens show for `CS(=O)(=O)NNC(=O)Cn1nnc(-c2ccc(OCc3ccccc3Cl)cc2)n1`?
HSF-1 act: -4; DAX1 inh: 0; AHR act: -4; HSF1 inhib: 2; FXN GAA850 act: 2

What do the screens show for `CC(C)n1c(CCC(=O)O)ccc1-c1ccccc1`?
HSF-1 act: 6; DAX1 inh: 4.3*; AHR act: 0; HSF1 inhib: 4; FXN GAA850 act: 1; HSP90 refold inh: 0

Results for FC(F)(F)c1cccc(NC(=S)NNC(=S)NCc2ccccc2)c1 ?
HSF-1 act: 16; DAX1 inh: -1; AHR act: 8; HSF1 inhib: 8; FXN GAA850 act: -1; HSP90 refold inh: -3

Results for COc1ccccc1NC(=O)CNC(=O)c1ccccc1 ?
HSF-1 act: 4; DAX1 inh: 0; AHR act: 7; HSF1 inhib: -8; FXN GAA850 act: 0; HSP90 refold inh: -5

Results for O=C(O)CCSCCCN1C(=O)c2cccc3cccc(c23)C1=O ?
HSF-1 act: 6; DAX1 inh: 2; AHR act: 49*; HSF1 inhib: -5; FXN GAA850 act: 2; HSP90 refold inh: 1

Results for CN(C(=O)CSc1nnc(CNC(=O)c2ccccc2)o1)c1ccccc1 ?
HSF-1 act: 7; DAX1 inh: 0; AHR act: 3; HSF1 inhib: 5; FXN GAA850 act: 0; HSP90 refold inh: -6

How did CCOC(=O)C1CCN(C(=O)C2CCN(S(=O)(=O)c3cc(Cl)ccc3OCC)CC2)CC1 do in these assays?
HSF-1 act: 1; DAX1 inh: -1; AHR act: 0; HSF1 inhib: -2; FXN GAA850 act: 0; HSP90 refold inh: -1

How did CCCC(C)c1nnc(NC(=O)COc2ccc3c(c2)OCO3)s1 (stereo not given) do in these assays?
HSF-1 act: 31; DAX1 inh: -2; AHR act: 53*; HSF1 inhib: 9; FXN GAA850 act: 3; HSP90 refold inh: 5

Results for CC(=O)OC(C)C(=O)NS(=O)(=O)c1ccc(C)cc1 (stereo not given) ?
HSF-1 act: 71*; DAX1 inh: -1; AHR act: 0; HSF1 inhib: 38; FXN GAA850 act: 0; HSP90 refold inh: 0

Results for S=C(Nc1ccccc1)Nc1nc2ccccc2n1CCOc1ccc(Cl)cc1 ?
HSF-1 act: -11; DAX1 inh: 0; AHR act: 55*; HSF1 inhib: -12; FXN GAA850 act: 2; HSP90 refold inh: 2
